# Experimental data from PMC7862700, “An all-to-all approach to the identification of sequence-specific readers for epigenetic DNA modifications on cytosine”.
# Assays:
# Experiment in all cases: DAPPL (digital affinity profiling via proximity ligation, sequencing); 10 mM Tris-HCl pH 7.5, 50 mM NaCl, 1 mM DTT, 4% glycerol, room temperature, 30 min; GST-TFs on glutathione beads, 16-mer random dsDNA library, 0.1% formaldehyde crosslink after washing; high values mean tight binding
# Conditions in all cases: protein: recombinant; tags: N-terminal GST; dsDNA, one strand shown
# ELK4 = target: T1, ELK4 (Homo sapiens, UniProt P28324-2 1-405)
# T1 sequence: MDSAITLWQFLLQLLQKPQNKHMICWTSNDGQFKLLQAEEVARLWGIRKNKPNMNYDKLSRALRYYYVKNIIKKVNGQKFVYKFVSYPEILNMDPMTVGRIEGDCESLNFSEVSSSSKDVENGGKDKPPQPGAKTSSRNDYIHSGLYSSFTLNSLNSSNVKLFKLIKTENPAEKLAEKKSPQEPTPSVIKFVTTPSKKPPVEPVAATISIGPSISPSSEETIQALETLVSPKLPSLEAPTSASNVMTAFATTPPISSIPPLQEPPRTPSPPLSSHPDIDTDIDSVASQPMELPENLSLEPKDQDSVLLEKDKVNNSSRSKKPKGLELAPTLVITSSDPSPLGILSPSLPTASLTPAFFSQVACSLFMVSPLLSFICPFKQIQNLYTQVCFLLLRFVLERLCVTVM
# Summary of the method: (§1)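 Human transcription factors fused to GST were expressed in yeast, captured on glutathione beads, given DNA barcodes and pooled with a GST-only negative control. Pools were incubated with 200 nmole of a 16-mer random double-stranded DNA library in Tris/NaCl/DTT/glycerol buffer at room temperature for 30 min. They were then washed, crosslinked with 0.1% formaldehyde, proximity-ligated (BsaI/T4 ligase, 1 h, 37 °C), PCR-amplified and sequenced on an Illumina NextSeq500. Binding signal is each 6-mer's read frequency for a factor divided by its frequency for the GST control.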
# ETV2 = target: T2, ETV2 (Homo sapiens, UniProt O00321 1-342)
# T2 sequence: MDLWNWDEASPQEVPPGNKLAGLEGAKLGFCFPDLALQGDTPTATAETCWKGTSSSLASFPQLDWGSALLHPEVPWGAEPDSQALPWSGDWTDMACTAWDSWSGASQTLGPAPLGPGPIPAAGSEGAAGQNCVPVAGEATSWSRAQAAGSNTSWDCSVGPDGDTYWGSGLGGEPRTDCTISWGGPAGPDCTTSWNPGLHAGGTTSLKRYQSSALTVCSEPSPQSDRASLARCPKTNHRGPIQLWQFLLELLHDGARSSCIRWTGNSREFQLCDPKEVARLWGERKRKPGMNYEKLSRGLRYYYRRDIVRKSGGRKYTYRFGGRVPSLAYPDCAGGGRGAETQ
# Summary of the method: as §1
# ELF3 = target: T3, ELF3 (Homo sapiens, UniProt P78545 1-371)
# T3 sequence: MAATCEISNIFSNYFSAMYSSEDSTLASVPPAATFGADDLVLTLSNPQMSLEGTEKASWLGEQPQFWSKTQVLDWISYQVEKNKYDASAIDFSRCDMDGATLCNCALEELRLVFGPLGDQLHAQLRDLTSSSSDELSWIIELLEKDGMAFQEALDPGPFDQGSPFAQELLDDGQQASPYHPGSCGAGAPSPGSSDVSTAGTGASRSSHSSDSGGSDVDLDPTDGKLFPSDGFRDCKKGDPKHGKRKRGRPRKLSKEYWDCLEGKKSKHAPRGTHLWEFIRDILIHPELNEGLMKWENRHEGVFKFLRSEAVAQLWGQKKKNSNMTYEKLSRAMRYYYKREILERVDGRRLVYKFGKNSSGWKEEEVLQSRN
# Summary of the method: as §1
# ETV1 = ETV1 (Homo sapiens, UniProt P50549 1-477)
# Summary of the method: as §1
# ERF = target: T4, ERF (Homo sapiens, UniProt P50548 1-548)
# T4 sequence: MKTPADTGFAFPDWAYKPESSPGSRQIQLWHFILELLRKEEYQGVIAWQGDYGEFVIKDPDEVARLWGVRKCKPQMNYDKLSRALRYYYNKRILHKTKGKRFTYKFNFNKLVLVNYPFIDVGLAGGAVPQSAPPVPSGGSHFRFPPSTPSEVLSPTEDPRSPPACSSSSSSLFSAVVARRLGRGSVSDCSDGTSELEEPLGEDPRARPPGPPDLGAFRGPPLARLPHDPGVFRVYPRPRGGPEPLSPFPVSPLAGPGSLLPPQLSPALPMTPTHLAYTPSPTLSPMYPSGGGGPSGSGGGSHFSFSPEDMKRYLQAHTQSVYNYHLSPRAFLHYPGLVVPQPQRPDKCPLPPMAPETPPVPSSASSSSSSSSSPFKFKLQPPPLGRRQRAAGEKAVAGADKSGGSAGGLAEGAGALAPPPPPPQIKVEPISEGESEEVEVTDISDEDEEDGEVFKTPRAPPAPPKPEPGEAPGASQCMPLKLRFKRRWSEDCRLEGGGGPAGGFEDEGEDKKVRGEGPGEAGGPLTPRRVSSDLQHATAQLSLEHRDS
# Summary of the method: as §1
# ETV3L = target: T5, ETV3L (Homo sapiens, UniProt Q6ZN32 1-361)
# T5 sequence: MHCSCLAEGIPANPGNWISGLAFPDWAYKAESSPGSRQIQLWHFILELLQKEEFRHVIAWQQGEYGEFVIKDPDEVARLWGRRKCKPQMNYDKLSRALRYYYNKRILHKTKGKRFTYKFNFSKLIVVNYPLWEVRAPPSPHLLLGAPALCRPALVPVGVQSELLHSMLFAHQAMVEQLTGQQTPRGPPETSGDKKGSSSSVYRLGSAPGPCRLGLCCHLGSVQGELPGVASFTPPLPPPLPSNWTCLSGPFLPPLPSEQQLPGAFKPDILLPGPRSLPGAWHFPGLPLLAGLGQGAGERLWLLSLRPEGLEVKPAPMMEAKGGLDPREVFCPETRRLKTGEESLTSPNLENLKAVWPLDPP
# Summary of the method: as §1
# ETS2 = target: T6, ETS2 (Homo sapiens, UniProt P15036 1-469)
# T6 sequence: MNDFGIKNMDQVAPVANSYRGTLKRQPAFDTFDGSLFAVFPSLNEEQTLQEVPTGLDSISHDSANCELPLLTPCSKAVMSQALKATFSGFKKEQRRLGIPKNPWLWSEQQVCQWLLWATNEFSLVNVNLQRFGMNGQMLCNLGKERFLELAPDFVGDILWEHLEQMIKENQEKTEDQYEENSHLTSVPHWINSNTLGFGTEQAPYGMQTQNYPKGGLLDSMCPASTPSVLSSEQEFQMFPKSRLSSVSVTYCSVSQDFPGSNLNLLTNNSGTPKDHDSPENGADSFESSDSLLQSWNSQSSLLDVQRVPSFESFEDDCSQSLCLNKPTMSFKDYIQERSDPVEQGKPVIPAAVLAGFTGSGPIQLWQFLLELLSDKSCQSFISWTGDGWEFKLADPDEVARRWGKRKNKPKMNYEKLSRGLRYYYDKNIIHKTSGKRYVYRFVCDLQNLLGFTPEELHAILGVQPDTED
# Summary of the method: as §1
# ETV7 = target: T7, ETV7 (Homo sapiens, UniProt Q9Y603 1-341)
# T7 sequence: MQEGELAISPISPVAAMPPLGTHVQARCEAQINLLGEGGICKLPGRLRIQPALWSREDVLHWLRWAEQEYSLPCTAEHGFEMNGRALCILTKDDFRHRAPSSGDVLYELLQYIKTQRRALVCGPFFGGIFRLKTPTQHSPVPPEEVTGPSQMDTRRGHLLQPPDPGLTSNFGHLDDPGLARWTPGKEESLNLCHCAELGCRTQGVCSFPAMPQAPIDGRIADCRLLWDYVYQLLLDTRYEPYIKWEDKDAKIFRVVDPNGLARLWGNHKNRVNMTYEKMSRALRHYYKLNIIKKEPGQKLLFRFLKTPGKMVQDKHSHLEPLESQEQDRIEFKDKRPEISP
# Summary of the method: as §1
# ETV3 = target: T8, ETV3 (Homo sapiens, UniProt P41162-2 1-143)
# T8 sequence: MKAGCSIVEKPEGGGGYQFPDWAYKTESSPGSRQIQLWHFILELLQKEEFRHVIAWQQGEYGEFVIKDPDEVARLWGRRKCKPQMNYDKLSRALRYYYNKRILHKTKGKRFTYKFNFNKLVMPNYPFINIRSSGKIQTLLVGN
# Summary of the method: as §1
# ETV6 = ETV6 (Homo sapiens, UniProt P41212 1-452)
# Summary of the method: as §1
# Sequence of ETV6 (P41212 whole entry): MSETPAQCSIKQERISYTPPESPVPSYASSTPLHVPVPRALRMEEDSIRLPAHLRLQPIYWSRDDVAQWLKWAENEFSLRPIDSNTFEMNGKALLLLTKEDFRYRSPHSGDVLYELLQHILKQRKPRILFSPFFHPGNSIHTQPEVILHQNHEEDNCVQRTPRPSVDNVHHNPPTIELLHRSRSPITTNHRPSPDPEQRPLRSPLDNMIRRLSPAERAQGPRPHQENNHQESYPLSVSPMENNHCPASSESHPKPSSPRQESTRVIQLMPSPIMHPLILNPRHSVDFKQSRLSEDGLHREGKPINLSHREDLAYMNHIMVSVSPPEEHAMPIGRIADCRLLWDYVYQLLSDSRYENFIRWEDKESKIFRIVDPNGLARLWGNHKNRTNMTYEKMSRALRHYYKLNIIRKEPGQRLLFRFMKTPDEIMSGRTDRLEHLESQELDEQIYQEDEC
# Sequence of ETV1 (P50549 whole entry): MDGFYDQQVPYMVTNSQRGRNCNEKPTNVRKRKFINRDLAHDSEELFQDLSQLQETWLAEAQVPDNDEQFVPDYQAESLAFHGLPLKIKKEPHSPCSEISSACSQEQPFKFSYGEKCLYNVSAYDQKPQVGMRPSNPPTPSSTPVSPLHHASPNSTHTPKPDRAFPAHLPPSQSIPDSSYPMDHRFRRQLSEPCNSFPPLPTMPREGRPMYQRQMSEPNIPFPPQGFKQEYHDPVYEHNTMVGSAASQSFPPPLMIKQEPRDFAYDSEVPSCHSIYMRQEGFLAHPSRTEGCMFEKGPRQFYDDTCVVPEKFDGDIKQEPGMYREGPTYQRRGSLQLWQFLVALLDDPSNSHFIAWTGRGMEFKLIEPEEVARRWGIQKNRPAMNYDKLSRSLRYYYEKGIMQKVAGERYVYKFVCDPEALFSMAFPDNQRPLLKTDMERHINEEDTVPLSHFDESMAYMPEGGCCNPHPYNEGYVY
sequence,measurement,setting,value
CGTTGC,binding signal,ELK4,"1.16 fold enrichment (6-mer frequency, TF over GST control)"
same,binding signal,ETV2,"1.12 fold enrichment (6-mer frequency, TF over GST control)"
same,binding signal,ELF3,"1.07 fold enrichment (6-mer frequency, TF over GST control)"
same,binding signal,ETV1,"1.18 fold enrichment (6-mer frequency, TF over GST control)"
same,binding signal,ERF,"1.13 fold enrichment (6-mer frequency, TF over GST control)"
same,binding signal,ETV3L,"1.17 fold enrichment (6-mer frequency, TF over GST control)"
same,binding signal,ETS2,"1.2 fold enrichment (6-mer frequency, TF over GST control)"
same,binding signal,ETV7,"1.03 fold enrichment (6-mer frequency, TF over GST control)"
same,binding signal,ETV3,"1.16 fold enrichment (6-mer frequency, TF over GST control)"
same,binding signal,ETV6,"1.04 fold enrichment (6-mer frequency, TF over GST control)"
